Out of some 5,500 compounds screened, about 2,000 (36%) were called active. Roughly 18% stayed inconclusive and do not appear here. Rule as the data show it: active = normalized growth mostly below about 0.91 (no sharp cut-off); inconclusive = no clear call, values can overlap the other calls; inactive = mostly above about 0.92. Some of the results follow.
Experiment: chemical genetic growth profiling, strain panel (AID 1159580);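 also: tested at 20 µM; growth read once vehicle control cultures reached saturation at 30 °C; 1 = growth at the plate median or of vehicle wells; lower values mean less growth of the strain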
Conditions: S. cerevisiae deletion strains, growth OD

Measured: normalized growth

CC1CC[C@@]2(OC1)O[C@H]1CC3C4CC[C@@H]5CC(=O)CC[C@]5(C)C4CC[C@]3(C)[C@H]1[C@@H]2C (stereo not given in full)
inactive: locus YBR021W, strain FUR4, hits give low values 1.01 | locus YBR229C, strain ROT2, hits give low values 1.01 | locus YCL029C, strain bik1, hits give low values 1.01 | locus YDL035C, strain GPR1, hits give low values 1.05 | locus YDL074C, strain BRE1, hits give low values 1.04 | locus YDL101C, strain DUN1, hits give low values 0.975 | locus YDL134C, strain PPH21, hits give low values 0.982 | locus YDL185W, strain tfp1, hits give low values 0.982 | locus YDL192W, strain arf1, hits give low values 1.01 | locus YDR101C, strain arx1, hits give low values 1.02 | locus YDR150W, strain NUM1, hits give low values 1 | locus YDR162C, strain NBP2, hits give low values 1 | locus YDR318W, strain mcm21, hits give low values 1 | locus YDR388W, hits give low values 0.993 | locus YDR502C, strain sam2, hits give low values 0.974 | locus YER110C, hits give low values 0.994 | locus YER155C, strain BEM2, hits give low values 0.985 | locus YER167W, strain BCK2, hits give low values 1 | locus YGL078C, strain dbp3, hits give low values 0.963 | locus YGL086W, strain mad1, hits give low values 0.989 | locus YGL248W, strain PDE1, hits give low values 0.973 | locus YGR078C, strain PAC10, hits give low values 0.993 | locus YGR135W, strain pre9, hits give low values 0.948 | locus YGR252W, strain gcn5, hits give low values 0.997 | locus YHR079C, strain IRE1 (second series), hits give low values 0.996 | locus YHR094C, strain hxt1, hits give low values 0.985 | locus YHR129C, strain ARP1, hits give low values 0.996 | locus YHR200W, strain rpn10, hits give low values 0.987 | locus YIL066C, strain RNR3, hits give low values 1.02 | locus YIL073C, strain SPO22, hits give low values 0.983 | locus YIL125W, strain kgd1, hits give low values 1 | locus YIR030C, strain dcg1, hits give low values 0.98 | locus YJL095W, strain BCK1, hits give low values 0.977 | locus YJL134W, strain LCB3, hits give low values 0.991 | locus YJL168C, strain set2, hits give low values 0.986 | locus YJL187C, strain SWE1 (second series), hits give low values 0.968 | locus YKL009W, strain mrt4, hits give low values 0.986 | locus YKL068W, hits give low values 0.985 | locus YKL085W, strain MDH1 (second series), hits give low values 0.984 | locus YKL085W, strain MDH1, hits give low values 0.984 | locus YKR001C, strain vps1, hits give low values 0.986 | locus YLR039C, strain RIC1, hits give low values 0.996 | locus YLR058C, strain SHM2, hits give low values 0.999 | locus YLR102C, strain apc9, hits give low values 0.984 | locus YLR268W, strain sec22, hits give low values 1.04 | locus YLR342W, strain FKS1 (second series), hits give low values 1.07 | locus YLR371W, strain rom2, hits give low values 1.01 | locus YLR418C, strain cdc73, hits give low values 0.942 | locus YML016C, strain PPZ1, hits give low values 0.988 | locus YML032C, strain rad52, hits give low values 1.01 | locus YML124C, strain tub3, hits give low values 0.995 | locus YMR078C, strain ctf18, hits give low values 0.985 | locus YMR223W, strain ubp8, hits give low values 0.996 | locus YMR307W, strain GAS1, hits give low values 0.94 | locus YNL067W, strain RPL9B, hits give low values 0.966 | locus YNL233W, strain BNI4, hits give low values 0.972 | locus YNL250W, strain rad50, hits give low values 0.929 | locus YNL271C, strain bni1, hits give low values 0.981 | locus YNL298W, strain CLA4, hits give low values 1 | locus YNL307C, strain MCK1, hits give low values 0.986 | locus YNR052C, strain pop2, hits give low values 0.972 | locus YOL006C, strain TOP1, hits give low values 1.16 | locus YOL012C, strain htz1 1.11 | locus YOL147C, strain pex11, hits give low values 1.01 | locus YOR061W, strain CKA2, hits give low values 1.01 | locus YOR069W, strain VPS5, hits give low values 0.989 | locus YOR136W, strain idh2, hits give low values 0.992 | locus YOR144C, strain elg1, hits give low values 0.992 | locus YOR184W, strain ser1, hits give low values 1.06 | locus YOR316C, strain cot1, hits give low values 0.986 | locus YPR119W, strain clb2, hits give low values 0.985 | locus YPR141C, strain kar3, hits give low values 0.973 | locus YPR163C, strain tif3, hits give low values 0.993 | locus YPR167C, strain met16, hits give low values 0.985 | strain wtn01, hits give low values 1.01

Reference: PubChem BioAssay AID1159580 (chemical genetic matrix, 2015)
